High-throughput results from PubChem BioAssay.
A selection: hits, their analogues and other compounds. The true share with any hit is near 15%.
RORgamma inh: ROR gamma (mouse) transcription inhibition | Drosophila S2 Gal4-RORgamma UAS-luciferase reporter, 20 h | hit rate 5.4% among 310,000 | Potency, µM (doses to about 53.6 µM), without a hit: at the top dose activity change, negative = inhibition, usual class: inhibitors | P51450; also: nearly all actives have a fitted effect of over 60% in size
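Luminescence from a UAS-regulated Photinus luciferase reporter in stably transfected Drosophila Schneider cells is measured; decreased signal marks ROR gamma inhibition. Fusion expression is induced by 700 uM copper sulfate for 20 hr.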
TDP1 cell CPT: growth inhibition of DT40 Tdp1-/-;hTDP1 cells with camptothecin (screen for TDP1 inhibitors); hit rate 12% among 420,000; chicken DT40 Tdp1-/-;hTDP1 cells + 20 nM CPT, ATP luminescence, 48 h; Potency, µM (titrated, usually from 46.2 µM), for inactives: at the highest dose activity change, negative = growth inhibition, most hits filed as inhibitors; also: nearly all actives have a fitted effect of over 55% in size
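Chicken DT40 Tdp1-/- cells stably complemented with human TDP1 were seeded at 400 cells/well in medium containing 20 nM camptothecin, exposed to pin-transferred compounds, and grown at 37 °C for at least 48 hr. Viability was read as ATP luminescence.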
Gal4-VP16 FLuc: inhibits Gal4-VP16 luciferase reporter, ROR gamma counter-screen; Drosophila S2 Gal4-VP16 UAS-luciferase, luminescence, 20 h; Potency, µM (top dose mostly 53.6 µM), without a hit: top-dose activity, negative = inhibition, hits mostly inhibitors; hit rate 3.5% among 310,000; AID 2546;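 also: Gal4-VP16 expression switched on by copper sulfate through the metallothionein promoter; nearly all actives have a fitted effect of over 50% in size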
ALOX12 inh: inhibitors of human 12S-lipoxygenase ALOX12. Potency, µM (top dose mostly 108 µM), for inactives: at the highest dose activity change, negative = inhibition, most hits filed as inhibitors. purified 12hLO, xylenol orange hydroperoxide absorbance. hit rate 1.1% among 580,000. P18054
Target sequence (P18054 whole entry, looked up): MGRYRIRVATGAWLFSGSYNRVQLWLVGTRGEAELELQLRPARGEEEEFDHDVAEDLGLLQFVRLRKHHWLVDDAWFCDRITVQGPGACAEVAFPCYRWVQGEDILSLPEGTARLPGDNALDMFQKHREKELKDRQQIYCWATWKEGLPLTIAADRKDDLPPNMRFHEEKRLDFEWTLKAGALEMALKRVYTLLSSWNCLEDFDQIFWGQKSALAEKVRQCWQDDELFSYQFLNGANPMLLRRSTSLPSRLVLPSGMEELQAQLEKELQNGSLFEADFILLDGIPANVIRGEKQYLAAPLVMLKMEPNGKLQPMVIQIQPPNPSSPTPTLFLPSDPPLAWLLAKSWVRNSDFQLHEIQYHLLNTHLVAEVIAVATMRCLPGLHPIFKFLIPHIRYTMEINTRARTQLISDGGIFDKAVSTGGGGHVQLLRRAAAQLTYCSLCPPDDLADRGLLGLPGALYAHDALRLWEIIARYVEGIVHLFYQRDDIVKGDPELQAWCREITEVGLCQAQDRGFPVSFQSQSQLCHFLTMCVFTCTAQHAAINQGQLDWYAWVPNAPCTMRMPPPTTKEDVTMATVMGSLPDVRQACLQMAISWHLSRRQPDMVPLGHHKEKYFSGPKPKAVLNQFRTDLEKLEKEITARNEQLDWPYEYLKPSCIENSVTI
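Hydroperoxide product was detected by ferrous iron/xylenol orange as the 573 to 405 nm absorbance ratio. Arachidonic acid at 40 uM (final) was turned over for 30 min at room temperature by 150 nM human 12hLO, pH 7.0 Hepes buffer, after 15 min compound preincubation.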
TDP1 cell noCPT: qHTS for Inhibitors of human tyrosyl-DNA phosphodiesterase 1 (TDP1): qHTS in cells in absence of CPT. AID 686978, 2013. hit rate 15% among 420,000. DT40 Tdp1-/- hTDP1 cells, no CPT, ATP luminescence, 48 h. Potency, µM (top dose mostly 46.2 µM), inactives show at the top dose activity change, negative = growth inhibition, usual class: inhibitors; also: nearly all actives have a fitted effect of over 55% in size
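Growth of hTDP1-complemented DT40 Tdp1-knockout cells is measured by ATP luminescence after at least 48 hr compound exposure at 37 °C, with DMSO substituting for the 20 nM CPT used in the parallel screen.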
ELG1 DNA repair: inhibitors of ELG1-dependent DNA repair in HEK293T cells. AID 504467. Potency, µM (titrated, usually from 46.1 µM), for inactives: at the highest dose activity change, negative = inhibition, hits mostly inhibitors. HEK293T ELG1-luciferase reporter, luminescence, 16 h; DNA damage induced by 5-fluorouridine. hit rate 2.3% among 330,000; also: nearly all actives have a fitted effect of over 55% in size
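Cells (2,000 per well) received 5-fluorouridine plus test compound or DMSO and were incubated 16 hr at 37 °C, 5% CO2. Luciferase activity was read by luminescence 30 min after ONE-Glo addition; signal suppression marked inhibition of damage-induced ELG1 function.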
The depositor's hits bear a star; ? = inconclusive; / = no result given; [ ] = remark or other dose. Calls follow the shape of the dose curve; as a rule, active = well fitted curve in the direction sought with a large enough effect; inconclusive = small, poorly fitted or top-dose-only effect, or another doubt; inactive = no such curve, though single readings can be large; an effect the other way counts as inactive or inconclusive. % is scaled to controls: 0 for no effect and ±100 for the full control effect; potency is read from the fitted curve at half-maximal effect.

SMILES | RORgamma inh | TDP1 cell CPT | Gal4-VP16 FLuc | ALOX12 inh | TDP1 cell noCPT | ELG1 DNA repair
CCCCn1c(NCc2ccccc2O)nc2ccccc21 | ? | ? | 23% | 2% | ? | 0%
CN(Cc1ccco1)C(=O)c1cc(-c2ccccn2)nc2ccccc12 | / | / | / | 16% | / | /
CCOC(=O)C1(C)CCCCCN1C(=O)c1ccc(OC)c(C(F)(F)F)c1 (centres undefined) | / | 23µM* | / | 2% | 10µM* | /
CCCC1CCC(c2ccc(C(=O)NN)cc2)CC1 (centres undefined) | ? | 29µM* | ? | -19% | 29µM* | ?
Cc1cc(C)cc(NC(=O)C2CCCN(C(=O)c3cnn(-c4ccccc4)c3-n3cccc3)C2)c1 (centres undefined) | / | 18µM* | / | ? | 18µM* | /
CCCCCCNC(=O)C(C#N)c1nc2ccccc2nc1N1CCN(C(=O)OCC)CC1 (centres undefined) | / | / | / | 18% | / | /
CC(C)CN1C(=O)COC[C@@H]1[C@H](O)c1ccc(NC(=O)COc2ccccc2)cc1 | / | / | / | 34%[176 µM] | / | /
CC1=C(C(=O)N2CCCCCC2)CC(CC(=O)NCC2CCCCC2)C(=O)N1Cc1ccc(F)cc1 (centres undefined) | / | 23µM* | / | -49% | ? | /
CCc1cccc(C)c1NS(=O)(=O)c1c(C(=O)N2CCC(C)CC2)c(C)n(C)c1C | / | 18µM* | / | -8% | ? | /
O=C(c1cccc(N2C(=O)C3C4C=CC(C4)C3C2=O)c1)N1CCCc2ccccc21 (centres undefined) | 9% | -9% | 4% | 27% | ? | -24%
Cc1nnc(-c2cc(-c3ccncc3)ccn2)n1CCN1CCOCC1 | / | / | / | 14%[176 µM] | / | /
CCNC(=O)C(C)NC(=O)c1cc(C(C)C)nc2c1cnn2C(C)C (centres undefined) | / | / | / | -1% | / | /
Cc1ccc(Cn2c(C3CCN(C(=O)Cc4cccs4)CC3)n[nH]c2=O)cc1 | / | / | / | -8% | / | /
CCCCNC(=O)c1nc2cc(C)c(C)cc2nc1-c1cccc(OC(F)(F)F)c1 | / | / | / | 13% | / | /
CCn1nc(-c2ccccc2)c(-c2ccccc2)c(C(=O)Nc2nc(C)c(C(C)=O)s2)c1=O | / | 1.6µM* | / | -8% | 1.6µM* | /
C[C@@H]1CN([C@@H](C)CO)C(=O)CCCn2cc(nn2)CO[C@H]1CN(C)S(=O)(=O)c1ccc(-c2ccccc2)cc1 | / | 9.2µM* | / | -2% | 6.5µM* | /
CC(C)N1CCC(O)(c2csc(CN3CCOCC3)n2)CC1 | / | / | / | 0%[176 µM] | / | /
COc1ccc(-c2csc(CCn3nc(C)cc3C)n2)cc1 | 10µM* | ? | ? | -18% | ? | -13%
Cc1c(Cc2ccccc2)c(=O)oc2cc(O)ccc12 | -21% | -27% | -8% | 3% | 6% | -8%
CCN(CC)Cc1c(O)c(Cl)cc2c(C)c(C)c(=O)oc12 | -12% | -13% | 5% | -28% | 3% | 19%
CCOC(=O)C(NC(=O)c1nccc2ccccc12)C(=O)OCC | / | / | / | 13% | / | /
CC[N+]1(C)CCC(O)(/C=C/c2ccccc2)C(C(=O)/C=C/c2ccccc2)C1 (centres undefined) | / | 0.033µM* | / | -20% | 0.13µM* | /
CCc1cc(=O)oc2c3c(cc(OCC(=O)Nc4cccnc4)c12)OC(C)(C)CC3 | ? | ? | -10% | 6% | 15µM* | ?
CCn1cc(S(=O)(=O)N2CCC(c3noc(-c4cnccn4)n3)C2)cn1 (centres undefined) | / | / | / | 25% | / | /
O=C1/C(=C/c2cccs2)NC(=S)N1C1CC1 | 7.1µM* | -6% | ? | -22% | -9% | -1%
CCCCN([C@H](CO)C(C)C)S(=O)(=O)c1ccccc1Br | / | ? | / | 3% | 21µM* | -9%
CCOc1ccccc1N1CCN(C(=S)NCc2ccc(Cl)cc2)CC1 | 19% | ? | -9% | 10% | -14% | ?
